Hit rate of the full screen: of about 5,500 compounds, about 2,000 (36%) were called active. Roughly 18% stayed inconclusive and do not appear here. Cut-off read from the data, not from the text of the source: active = normalized growth mostly below about 0.91 (no sharp cut-off); inconclusive = no clear call, values can overlap the other calls; inactive = mostly above about 0.92. Some of the results follow.
Experiment: chemical genetic growth profiling, strain panel (AID 1159580);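 note: tested at 20 µM; growth read once vehicle control cultures reached saturation at 30 °C; 1 = growth at the plate median or of vehicle wells; lower values mean less growth of the strain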
Details: growth OD

Measured: normalized growth

O=C(O)c1cc(=O)c(O)c2c(O)c(O)ccc2c1
inactive: S. cerevisiae deletion strains, locus YJR075W, strain HOC1, active compounds read low 1.04 | S. cerevisiae deletion strains, locus YKL009W, strain mrt4, active compounds read low 1.04 | S. cerevisiae deletion strains, locus YKL068W, active compounds read low 1.01 | S. cerevisiae deletion strains, locus YKL085W, strain MDH1 (second series), active compounds read low 1.02 | S. cerevisiae deletion strains, locus YKL085W, strain MDH1, active compounds read low 1.02 | S. cerevisiae deletion strains, locus YKL160W, strain elf1, active compounds read low 1.02 | S. cerevisiae deletion strains, locus YKL190W, strain CNB1, active compounds read low 1 | S. cerevisiae deletion strains, locus YKR001C, strain vps1, active compounds read low 1.01 | S. cerevisiae deletion strains, locus YKR026C, strain gcn3, active compounds read low 0.965 | S. cerevisiae deletion strains, locus YKR091W, strain srl3, active compounds read low 0.998 | S. cerevisiae deletion strains, locus YLL001W, strain dnm1, active compounds read low 1 | S. cerevisiae deletion strains, locus YLL026W, active compounds read low 0.992 | S. cerevisiae deletion strains, locus YLL041C, strain sdh2, active compounds read low 0.993 | S. cerevisiae deletion strains, locus YLR027C, strain aat2, active compounds read low 0.998 | S. cerevisiae deletion strains, locus YLR039C, strain RIC1, active compounds read low 1.04 | S. cerevisiae deletion strains, locus YLR058C, strain SHM2, active compounds read low 1.01 | S. cerevisiae deletion strains, locus YLR102C, strain apc9, active compounds read low 1.01 | S. cerevisiae deletion strains, locus YLR113W, strain HOG1, active compounds read low 1 | S. cerevisiae deletion strains, locus YLR221C, strain rsa3, active compounds read low 1.03 | S. cerevisiae deletion strains, locus YLR258W, strain gsy2, active compounds read low 0.993 | S. cerevisiae deletion strains, locus YLR262C, strain YPT6 (second series), active compounds read low 0.942 | S. cerevisiae deletion strains, locus YLR262C, strain YPT6, active compounds read low 0.971 | S. cerevisiae deletion strains, locus YLR268W, strain sec22, active compounds read low 0.987 | S. cerevisiae deletion strains, locus YLR320W, strain mms22, active compounds read low 1 | S. cerevisiae deletion strains, locus YLR330W, strain CHS5, active compounds read low 1 | S. cerevisiae deletion strains, locus YLR342W, strain FKS1 (second series), active compounds read low 1 | S. cerevisiae deletion strains, locus YLR342W, strain FKS1, active compounds read low 0.996 | S. cerevisiae deletion strains, locus YLR357W, strain rsc2, active compounds read low 0.943 | S. cerevisiae deletion strains, locus YLR370C, strain arc18, active compounds read low 0.998 | S. cerevisiae deletion strains, locus YLR371W, strain rom2, active compounds read low 1.03 | S. cerevisiae deletion strains, locus YLR384C, strain iki3, active compounds read low 1.01 | S. cerevisiae deletion strains, locus YLR418C, strain cdc73, active compounds read low 0.946 | S. cerevisiae deletion strains, locus YML016C, strain PPZ1, active compounds read low 0.991 | S. cerevisiae deletion strains, locus YML032C, strain rad52, active compounds read low 1.05 | S. cerevisiae deletion strains, locus YML120C, strain ndi1, active compounds read low 1.01 | S. cerevisiae deletion strains, locus YML124C, strain tub3, active compounds read low 1.01 | S. cerevisiae deletion strains, locus YMR058W, strain fet3, active compounds read low 0.99 | S. cerevisiae deletion strains, locus YMR078C, strain ctf18, active compounds read low 1.03 | S. cerevisiae deletion strains, locus YMR125W, strain sto1, active compounds read low 0.987 | S. cerevisiae deletion strains, locus YMR129W, active compounds read low 1.01 | S. cerevisiae deletion strains, locus YMR205C, strain PFK2, active compounds read low 0.988 | S. cerevisiae deletion strains, locus YMR223W, strain ubp8, active compounds read low 1.05 | S. cerevisiae deletion strains, locus YMR231W, strain pep5, active compounds read low 0.997 | S. cerevisiae deletion strains, locus YMR263W, strain SAP30, active compounds read low 0.999 | S. cerevisiae deletion strains, locus YMR307W, strain GAS1, active compounds read low 1.04 | S. cerevisiae deletion strains, locus YNL067W, strain RPL9B, active compounds read low 1 | S. cerevisiae deletion strains, locus YNL071W, strain lat1, active compounds read low 1 | S. cerevisiae deletion strains, locus YNL128W, strain TEP1, active compounds read low 0.972 | S. cerevisiae deletion strains, locus YNL153C, strain GIM3, active compounds read low 0.98 | S. cerevisiae deletion strains, locus YNL183C, strain NPR1, active compounds read low 0.907 | S. cerevisiae deletion strains, locus YNL209W, strain ssb2, active compounds read low 1 | S. cerevisiae deletion strains, locus YNL233W, strain BNI4, active compounds read low 0.989 | S. cerevisiae deletion strains, locus YNL248C, strain rpa49, active compounds read low 1.04 | S. cerevisiae deletion strains, locus YNL250W, strain rad50, active compounds read low 1.01 | S. cerevisiae deletion strains, locus YNL271C, strain bni1, active compounds read low 0.999 | S. cerevisiae deletion strains, locus YNL298W, strain CLA4, active compounds read low 1.01 | S. cerevisiae deletion strains, locus YNL307C, strain MCK1, active compounds read low 1.04 | S. cerevisiae deletion strains, locus YNL322C, strain KRE1 (second series), active compounds read low 0.981 | S. cerevisiae deletion strains, locus YNL322C, strain KRE1, active compounds read low 1.01 | S. cerevisiae deletion strains, locus YNR049C, strain mso1, active compounds read low 0.993 | S. cerevisiae deletion strains, locus YNR052C, strain pop2, active compounds read low 1.02 | S. cerevisiae deletion strains, locus YOL006C, strain TOP1, active compounds read low 0.984 | S. cerevisiae deletion strains, locus YOL012C, strain htz1 0.622 | S. cerevisiae deletion strains, locus YOL147C, strain pex11, active compounds read low 1.01 | S. cerevisiae deletion strains, locus YOR001W, strain rrp6, active compounds read low 1 | S. cerevisiae deletion strains, locus YOR061W, strain CKA2, active compounds read low 0.995 | S. cerevisiae deletion strains, locus YOR069W, strain VPS5, active compounds read low 1 | S. cerevisiae deletion strains, locus YOR070C, strain gyp1, active compounds read low 1 | S. cerevisiae deletion strains, locus YOR080W, strain dia2, active compounds read low 0.986 | S. cerevisiae deletion strains, locus YOR083W, strain WHI5, active compounds read low 1.02 | S. cerevisiae deletion strains, locus YOR106W, strain vam3, active compounds read low 1.04 | S. cerevisiae deletion strains, locus YOR136W, strain idh2, active compounds read low 1.02 | S. cerevisiae deletion strains, locus YOR144C, strain elg1, active compounds read low 1.01 | S. cerevisiae deletion strains, locus YOR184W, strain ser1, active compounds read low 1.1 | S. cerevisiae deletion strains, locus YOR231W, strain MKK1, active compounds read low 0.987 | S. cerevisiae deletion strains, locus YOR265W, strain rbl2, active compounds read low 0.993 | S. cerevisiae deletion strains, locus YOR270C, strain vph1, active compounds read low 1.01 | S. cerevisiae deletion strains, locus YOR290C, strain snf2, active compounds read low 0.947 | S. cerevisiae deletion strains, locus YOR316C, strain cot1, active compounds read low 1.02 | S. cerevisiae deletion strains, locus YPL051W, strain arl3, active compounds read low 1 | S. cerevisiae deletion strains, locus YPL055C, strain LGE1, active compounds read low 0.964 | S. cerevisiae deletion strains, locus YPL078C, strain atp4, active compounds read low 1.02 | S. cerevisiae deletion strains, locus YPL106C, strain sse1, active compounds read low 0.964 | S. cerevisiae deletion strains, locus YPL240C, strain hsp82, active compounds read low 1 | S. cerevisiae deletion strains, locus YPL241C, strain CIN2, active compounds read low 1.01 | S. cerevisiae deletion strains, locus YPL256C, strain CLN2, active compounds read low 0.968 | S. cerevisiae deletion strains, locus YPR119W, strain clb2, active compounds read low 1.01 | S. cerevisiae deletion strains, locus YPR141C, strain kar3, active compounds read low 1.01 | S. cerevisiae deletion strains, locus YPR163C, strain tif3, active compounds read low 1.02 | S. cerevisiae deletion strains, locus YPR167C, strain met16, active compounds read low 1.01 | S. cerevisiae deletion strains, strain wtn01, active compounds read low 0.998 | S. cerevisiae strains, strain wild type, active compounds read low 1

Reference: PubChem BioAssay AID1159580 (chemical genetic matrix, 2015)
